# Screening data as filed in PubChem BioAssay.
# ELG1 DNA repair: qHTS screen for small molecules that inhibit ELG1-dependent DNA repair in human embryonic kidney (HEK293T) cells expressing luciferase-tagged ELG1; 330,000 compounds, 2.3% hits; HEK293T ELG1-luciferase reporter, luminescence, 16 h; DNA damage induced by 5-fluorouridine; Potency, µM (doses to about 46.1 µM), for inactives: at the highest dose activity change, negative = inhibition, usual class: inhibitors; further: on the % scale 0 is the no-effect control and ±100 the full control effect; nearly all actives have a fitted effect of over 55% in size
#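 Step one: seed 2,000 cells per well. Step two: pin-transfer compound or DMSO alongside 5-fluorouridine. Step three: incubate 16 hr, 37 °C, 5% CO2. Step four: add ONE-Glo, wait 30 min, read luminescence.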
# FLuc counter: qHTS profiling assay for firefly luciferase inhibitor/activator using purifed enzyme and Km concentrations of substrates (counterscreen for miR-21 project) | 360,000 compounds, 6.9% hits | Luciferin 4-monooxygenase (Photinus pyralis), P08659 | Potency, µM (top dose mostly 57.5 µM), without a hit: at the highest dose activity change, negative = inhibition, actives largely listed as inhibitors | purified FLuc, Km substrates, luminescence inhibition;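 further: plate controls were vehicle for no effect and reference inhibitor for full effect; nearly all actives have a fitted effect of over 55% in size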
# Target sequence (P08659 whole entry, looked up): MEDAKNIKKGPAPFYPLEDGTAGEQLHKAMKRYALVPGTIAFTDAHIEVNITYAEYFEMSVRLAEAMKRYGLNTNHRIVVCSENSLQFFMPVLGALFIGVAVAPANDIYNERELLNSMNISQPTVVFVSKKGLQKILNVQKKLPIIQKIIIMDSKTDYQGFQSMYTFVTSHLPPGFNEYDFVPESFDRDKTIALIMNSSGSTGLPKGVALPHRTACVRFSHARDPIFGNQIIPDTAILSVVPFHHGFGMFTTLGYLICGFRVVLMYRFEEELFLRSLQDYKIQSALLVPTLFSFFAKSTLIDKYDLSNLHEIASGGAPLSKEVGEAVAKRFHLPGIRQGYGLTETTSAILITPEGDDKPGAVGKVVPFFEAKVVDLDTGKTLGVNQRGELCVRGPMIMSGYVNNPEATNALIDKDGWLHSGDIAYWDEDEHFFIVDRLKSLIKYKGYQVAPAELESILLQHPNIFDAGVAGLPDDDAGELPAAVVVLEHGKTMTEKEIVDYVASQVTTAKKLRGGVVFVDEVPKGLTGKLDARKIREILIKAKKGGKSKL
#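 Biochemical qHTS of compounds, final roughly 60 µM downward over six points, against 10 nM purified firefly luciferase using Km concentrations of substrates (10 uM D-luciferin, 10 uM ATP) in Tris acetate pH 7.5 buffer; luminescence output.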
# ELG1 genotox: qHTS screen for small molecules that induce genotoxicity in human embryonic kidney (HEK293T) cells expressing luciferase-tagged ELG1 | HEK293T ELG1-luciferase reporter, luminescence, 16 h | Potency, µM (titrated, usually from 46 µM), for inactives: top-dose activity change, positive = activation, actives largely listed as activators | 330,000 compounds, 1.3% hits | AID 504466, 2011; further: % of control where 0% means no effect; nearly all actives have a fitted effect of over 60% in size
#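 Quantitative HTS format in 1536-well plates. HEK293T ELG1-luciferase reporter cells receive test compound and are incubated 16 hr at 37 °C, 5% CO2; ONE-Glo added, 30 min room temperature, then luminescence read.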
# NPC1 prom act: qHTS Assay for NPC1 Promoter Activators; Potency, µM (titrated, usually from 9.22 µM), for inactives: at the highest dose activation, actives largely listed as activators; 320,000 compounds, 2.4% hits; Huh7 NPC1 promoter luciferase reporter, 24 h; AID 485313, 2010; further: % of control where 0% means no effect; nearly all actives have a fitted effect of over 60% in size
#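 Huh7 cells stably carrying NPC1 promoter–luciferase, plated in Opti-MEM with 10% FBS for 2 h, were exposed to compound in DMSO for 24 h at 37 °C; luciferase reagent was added for 10 min and luminescence read.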
# SMN2 splice enh: qHTS Assay for Enhancers of SMN2 Splice Variant Expression. Potency, µM (titrated, usually from 46.1 µM), inactives show at the highest dose activity change, positive = activation, hits mostly activators. 210,000 compounds, 2.8% hits. HEK293 SMN2-luciferase splicing reporter, luminescence, 30-36 h; further: % of control where 0% means no effect; nearly all actives have a fitted effect of over 55% in size
#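 HEK293 cells carry an SMN2 minigene-luciferase reporter in which exon 7 inclusion puts luciferase in frame. Cells were seeded at 2000 cells/well, attached for 10-12 hours, then exposed to compounds for 30-36 hours at 37C before ONE-Glo luminescence.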
# Rab9 promoter act: qHTS Assay for Rab9 Promoter Activators. Huh7 Rab9 promoter-luciferase reporter, luminescence, 24 h. Potency, µM (highest dose often 9.22 µM), without a hit: at the top dose activation, negative = inhibition, most hits filed as activators. 320,000 compounds, 2.8% hits. AID 485297, 2010; further: % of control where 0% means no effect; nearly all actives have a fitted effect of over 60% in size
#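 Cells were plated at 1500 per well in reduced-serum medium with 10% FBS and left 2 h. Compound in DMSO was then added for 24 h at 37 °C. Reporter signal was read by luminescence after 10 min with luciferase detection reagent.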
# * marks the source's active call; other numbers are inactive results; ? = inconclusive; . = not tested or not shown; [ ] = dose if it differs, or a comment. Compounds with a hit are over-represented: about 9.2% of the library has one in this group of screens. The call rests on the fitted dose curve; in most records, active means well fitted curve in the direction sought with a large enough effect; inconclusive means small, poorly fitted or top-dose-only effect, or another doubt; inactive means no such curve, though single readings can be large; an effect the other way counts as inactive or inconclusive. Potency means the concentration at half of the fitted maximal effect.
SMILES,ELG1 DNA repair,FLuc counter,ELG1 genotox,NPC1 prom act,SMN2 splice enh,Rab9 promoter act
COc1cc2c(cc1NC(=O)Cc1ccc(C)cc1)oc1ccccc12,?,15.1µM*,12.2%,20.5%,8.91µM*,?
CC(C)(C)c1cc(NC(=O)CSc2nnc(NCc3ccccc3)s2)n(-c2ccccc2)n1,23.1µM*,19µM*,-12.1%,-1.2%,-34.7%,-0.2%
CCC(=O)NCCc1nc2cc(NC(=O)Nc3ccccc3)ccc2n1C,?,5.36µM*,?,1.12µM*,.,1.58µM*
Cn1cc(/C=N/NC(=O)c2ccccc2O)c2ccccc21,?,4.78µM*,9.3%,?,.,26.3%
Cc1ccc(-n2c(=O)c3c(C)c(C)sc3n(Cc3ccc(F)cc3Cl)c2=O)cc1C,.,2.1%,.,.,7.6%,.
CCOc1ccc(-c2nc(Cn3c(=O)cc(C)c4c(C)nn(-c5ccccc5)c43)c(C)o2)cc1,.,-4.6%,.,.,.,.
O=C1c2ccccc2S(=O)(=O)N1CC1CC(c2ccccc2)=NO1 (centres undefined),?,6.01µM*,4.11µM*,3.16µM*,13.6%,1.41µM*
CC(C)COC(=S)Nc1ccccc1,?,16.9µM*,?,-0.4%,-9.5%,2.2%
CC(/C=N\NC(=O)Cn1cncn1)=C/c1ccc(C(C)C)cc1,?,?,10.5%,13.3%,.,16.2%
COc1cc(C(=O)O)cc(NC(=O)c2cccs2)c1OC,?,?,1.6%,2.2%,.,-10.9%
COc1ccc2c(c1)-c1nc(NC(=O)c3ccco3)sc1CC2,?,19µM*,13.2%,13.7%,.,19.4%
COc1ccc(/C=N/NC(=O)c2nonc2N)cc1OC,24.0%,?,7.3%,-3.8%,.,-3.6%
Cc1c(C(=O)Nc2ccccc2)csc1-c1ccccc1,?,0.213µM*,3.66µM*,1.12µM*,12.6µM*,0.708µM*
COc1cc(C(=O)Nc2cccc(C(C)=O)c2)cc(OC)c1OC,17.9%,-24.0%,1.3%,-2.0%,.,-2.6%
COC(=O)C(Cc1c[nH]c2ccccc12)NC(=O)c1ccccc1Br (centres undefined),-0.1%,4.26µM*,-0.3%,-0.1%,.,-0.6%
COc1cc(C2C=C(C34CC5CC(CC(C5)C3)C4)NC(=S)N2)cc(OC)c1OC (centres undefined),23.1µM*,1.6%,-10.9%,-3.7%,-23.3%,3.3%
O=C(O)c1ccc2c(c1)C(=O)N(c1cccc(C(=O)/C=C/c3ccccc3)c1)C2=O,?,2.69µM*,4.1%,4.1%,.,-7.6%
CC(C)(C)C(=O)Nc1ccccc1C(=O)OCC(=O)c1ccc2c(c1)OCCO2,-10.4%,6.75µM*,-0.8%,-2.6%,-28.8%,2.6%
O=S(=O)(NC1CCN(S(=O)(=O)c2ccc3c(c2)OCCO3)C1)c1c(F)cccc1F (centres undefined),?,0.3%,0.1%,-0.7%,.,-2.0%
C/C(=N/NC(=O)CNC(=O)c1ccccn1)c1ccccc1,?,0.5%,-1.6%,1.1%,.,-1.1%
O=C(OCC(=O)N1CCN(S(=O)(=O)c2ccc(Cl)cc2)CC1)c1cccc(OC(F)F)c1,-5.9%,-2.2%,-2.3%,-5.7%,.,-18.6%
N/C(=N\OC(=O)c1cccc(Cl)c1)c1ccncc1,?,19µM*,?,16.6%,.,23.1%
COc1ccc(-c2cc(-c3ccccc3)no2)cc1,?,0.379µM*,?,0.501µM*,.,0.398µM*
COc1ccc(CNC(=O)C(=O)NCC2CCCN2S(=O)(=O)c2ccccc2)cc1 (centres undefined),-16.5%,-0.5%,-0.9%,-1.5%,.,1.5%
O=C1CC(c2cccc(Cl)c2)c2cc3c(cc2N1)CCC3 (centres undefined),-11.4%,0.8%,0.2%,-24.7%,-8.9%,-13.9%
SMILES,ELG1 DNA repair,FLuc counter,ELG1 genotox,NPC1 prom act,SMN2 splice enh,Rab9 promoter act
CC(Oc1ccccc1)C(=O)OCc1cc(=O)n2nc(C(C)C)sc2n1 (centres undefined),.,-5.4%,.,.,.,.
COc1ccc(NC(=O)c2oc3ccc(S(=O)(=O)N(C)C4CCCCC4)cc3c2C)cc1Cl,.,-3.2%,.,.,.,.
CC(C)c1ccc(NC(=S)NC2CCCCCC2)cc1,?,16.9µM*,?,?,12.6µM*,?
O=C(Nc1ccc(O)cc1)c1cc2ccccc2c(=O)s1,?,?,2.7%,3.98µM*,.,?
CCCc1nc2ccc(NC(=O)c3ccco3)cc2c(=O)n1Cc1ccc(Cl)cc1,?,-16.3%,-6.6%,7.1%,-8.1%,8.9%
c1ccc(-c2onc3cc4c(cc23)OCCO4)cc1,?,-10.4%[2.3 µM],?,?,35.5µM*,3.16µM*
COc1ccc(OC)c2sc(NC(=O)c3cccc(N4C(=O)CCC4=O)c3)nc12,-2.9%,2.2%,14.1%,-1.0%,.,0.3%
O=C(NCc1ccc(F)cc1)c1c2c(nc3ccccc13)CCC2,?,13.5µM*,14.4%,?,5.2%,?
CCCN(Cc1nnc(-c2cccs2)o1)C(=O)CN1C(=O)NC2(CCCCC2)C1=O,-5.3%,-1.2%,0.8%,-1.8%,.,-3.8%
CCn1nc(C)c(CNC(=O)Nc2ccc3c(c2)OCO3)c1C,?,23.9µM*,?,?,?,?
O=C(NCCCO)c1nc2ccccc2s1,?,-10.4%,16.2%,9.4%,6.2%,2.6%
CC(=O)Nc1ccc2c(c1)nc(CCN1CCC(C)CC1)n2C,3.7%,-1.5%,3.1%,1.5%,3.1%,10.2%
c1ccc(-c2noc(CC3CCCCC3)n2)nc1,?,9.53µM*,?,3.55µM*,.,1.12µM*
COc1cccc(NC(=O)Nc2cccnc2)c1,-7.1%,16.9µM*,1.6%,17.4%,.,4.6%
O=c1[nH]c(C2CCN(S(=O)(=O)c3ccccc3F)CC2)nc2c1nnn2Cc1ccc(OC(F)(F)F)cc1,18.3µM*,1.8%,-4.4%,0.0%,.,-6.9%
O=C(Cn1nc(C(=O)O)c2ccccc2c1=O)c1c[nH]c2ccccc12,2.6%,15.1µM*,1.7%,-7.2%,.,-0.6%
Nc1nc(-c2cc3ccccc3o2)cs1,?,4.26µM*,?,2.24µM*,.,2µM*
COc1cc2c(cc1NC(=O)COCC(=O)O)oc1ccccc12,4.1%,16.9µM*,2.3%,-4.8%,.,-2.8%
COc1cccc(/C=C/C(=O)NNC(=O)c2ccco2)c1OC,?,10.7µM*,?,?,.,3.98µM*
Cc1c(C(=O)NC2CCC(C)CC2)oc2ccccc12 (centres undefined),?,9.53µM*,?,3.16µM*,.,2.82µM*
